In PMC7826789 (International Journal of Molecular Sciences, 2021):

System: AAK1
Conditions: Compound Concentration (nM):1000
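Also: KINOMEscan scanMAX binding as percent activity remaining versus control; lower means stronger binding.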

| SMILES | Percent Control [%] |
| --- | --- |
| COc1cc(/C=N/Nc2ncnc3[nH]ncc23)ccc1O [GW578748X] | 34 |
| NS(=O)(=O)c1ccc(N/N=C2\C(=O)Nc3ccc(-c4cnco4)cc32)cc1 [GW276655] | 14 |
| CN1CCN(C(=O)c2ccc(NC(=O)Nc3ccc(N(C)c4ccnc(Nc5ccc(CS(C)(=O)=O)cc5)n4)cc3)cc2)CC1.Cl [GW830263A] | 19 |
| CCS(=O)(=O)c1ccc(OC)c(Nc2ncc(-c3cccc(OC)c3)o2)c1 [GW580509X] | 100 |
| Cl.O=S1CCN(Cc2ccc(-c3ccc4ncnc(Nc5ccc(OCc6ccccc6)c(F)c5)c4c3)o2)CC1 [GW576924A] | 100 |
| CC1=C(C(=O)Nc2ccc3[nH]ncc3c2)C(c2ccc3ccccc3c2)CC(=O)N1 (stereo not shown) [GSK270822A] | 81 |
| COc1ccc2c(-c3ccnc(Nc4cccc(OC(F)(F)F)c4)n3)cnn2n1 [GW810372X] | 69 |
| Cl.O=C(Nc1ccc(Oc2ccc3[nH]c(NC(=O)c4ccco4)nc3c2)cc1)Nc1cc(C(F)(F)F)ccc1F [GW683134A] | 100 |
| CN(C)c1cc2c(Nc3ccc4c(cnn4Cc4ccccc4)c3)ncnc2cn1 [GW282974X] | 75 |
| CCS(=O)(=O)c1ccc(OC)c(Nc2ncc(-c3cccc(F)c3)o2)c1 [GW621970X] | 100 |
| COc1cc(C)c(N(C)C(=O)CN(C)C)cc1Nc1nc(Nc2cccc(F)c2C(N)=O)c2cc[nH]c2n1 [GSK2219385] | 94 |
| Cl.c1ccc(Cc2nc3ccc(Nc4ncnc5ccccc45)cc3[nH]2)cc1 [GR269666A] | 100 |
| COc1ccc2[nH]c3c4[nH]c5ccc(OC)cc5c4c4c(c3c2c1)C(=O)NC4=O [GW296115X] | 53 |
| CCn1c(-c2nonc2N)nc2c(C#CC(C)(C)O)nc(OCCNC)cc21.Cl [GSK949675] | 100 |
| CN(C)CCNC(=O)Nc1ccc(N(C)c2ccnc(Nc3ccc(CS(C)(=O)=O)cc3)n2)cc1.Cl [GW830900A] | 20 |
| NS(=O)(=O)c1ccc(N/N=C2\C(=O)Nc3ccc(C(=O)NCCc4c[nH]cn4)cc32)cc1 [GW300660X] | 100 |
| C[C@@H](Oc1cc(-n2cnc3ccc(OC4CCN(C)CC4)cc32)sc1C(N)=O)c1ccccc1Cl [GSK579289A] | 62 |
| NS(=O)(=O)c1ccc(Nc2ncc(-c3ccccc3)o2)cc1 [GW572399X] | 94 |
| Cc1cc(O)cc(C)c1/C=C/c1cncc(C(N)=O)c1 [GW435821X] | 100 |
| COc1ccc2cc(-c3c(-c4ccncc4)nc(-c4ccc(S(C)(=O)=O)cc4C)n3C)ccc2c1 [SB-633825] | 83 |

| SMILES | Percent Control [%] |
| --- | --- |
| COc1cc2ncn(-c3cc(O[C@H](C)c4ccccc4Cl)c(C(N)=O)s3)c2cc1OC [GSK237701A] | 29 |
| COC(=O)Nc1nc2ccc(Oc3ccc(NC(=O)Nc4cc(C(F)(F)F)ccc4F)cc3)cc2s1.Cl [GW693917A] | 100 |
| COc1cc2ncnc(Nc3ccc4c(cnn4Cc4ccccc4)c3)c2cc1OC.Cl [GW282449A] | 100 |
| C/C(Nc1ccc(S(N)(=O)=O)cc1)=C1/C(=O)Nc2ccccc21 [GW335962X] | 67 |
| Cl.O=C(Nc1ccc(Oc2ccc3[nH]c(NC(=O)c4ccccc4)nc3c2)cc1)Nc1cc(C(F)(F)F)ccc1F [GW709042A] | 100 |
| CCc1ccc(Oc2nccc(-c3c(-c4ccc(F)cc4)ncn3C3CCNCC3)n2)cc1 [SB-242719] | 100 |
| COc1cc(N2CCN(C(C)C)CC2)ccc1Nc1nc(Nc2ccc(F)cc2C(=O)NC[C@@H](O)CO)c2cc[nH]c2n1 [GSK1392956A] | 64 |
| O=C(Nc1n[nH]c2nc(-c3ccc(O)cc3)c(Br)cc12)C1CC1 [SB-725317] | 79 |
| O=C1Nc2ccc(C(=O)c3ccco3)cc2C1=Cc1cc(Cl)c(O)c(Cl)c1 [GW406108X] | 30 |
| COc1cccc(-n2ncc3c(N/N=C/c4ccncc4)ncnc32)c1 [GW784752X] | 85 |
| NS(=O)(=O)c1ccc(N/N=C2\C(=O)Nc3ccc(C(=O)NCc4ccncc4)cc32)cc1 [GW300657X] | 29 |
| Nc1ncnc2occ(-c3ccc(NC(=O)Nc4cc(C(F)(F)F)ccc4F)cc3)c12 [GW770249X] | 96 |
| NS(=O)(=O)c1ccc(N/N=C2\C(=O)Nc3ccc(Cl)cc32)cc1 [GW280670X] | 94 |
| COc1cccc(-c2c[nH]c3c(N/N=C/c4ccncc4)ncnc23)c1 [GW814408X] | 69 |
| COc1ccccc1-c1cc(/C=C2\C(=O)Nc3ncc(Br)cc32)cc(Br)c1O [GW442130X] | 87 |
| CC(C)COC(=O)c1ccc2c(c1)/C(=C/Nc1ccc(S(N)(=O)=O)cc1)C(=O)N2 [GW416981X] | 26 |
| CC1=C(C(=O)Nc2ccc3[nH]ncc3c2)C(c2ccc(Cl)c(Cl)c2)CC(=O)N1 (stereo not shown) [GSK299115A] | 73 |
| COc1ccc(COc2ccc(Cc3cnc(N)nc3N)cc2OC)cc1 [GW632580X] | 94 |
| COc1cc(C=NNc2ncnc3c2cnn3-c2ccccc2)ccc1O [GW513184X] | 91 |
| Cl.O=C(O[C@H]1CN[C@H](C#Cc2cc3ncnc(Nc4ccc5c(cnn5Cc5ccccc5)c4)c3s2)C1)N1CCOCC1 [GSK200398A] | 87 |
